Screening results deposited in PubChem by Broad Institute.
aSyn UTR act: Activators working through SNCA 5'UTR binding (MLPCN); 300,000 tested, 7.1% active; alpha-synuclein 5'UTR reporter, activators screen; AID 1814; activity score, % (tested at 7.5 µM), hits read low; in the data active = activity score below about -60%
The depositor's hits bear a star. Only a sample is shown.

SMILES	aSyn UTR act
CCS(=O)(=O)Nc1cc(-c2nc3cccnc3s2)ccc1C	-123*
Cc1ccc(C(=O)Nc2cccc(C(F)(F)F)c2)cc1NC(=O)c1nccnc1N	78
CN(C)/C=C(\C#N)C(=O)Nc1ccc(F)c(Cl)c1	-143*
COc1ccccc1C(=O)n1nc(-c2ccccc2)nc1NCc1ccco1	-88*
COc1cc(C=O)ccc1OCc1ccc(Cl)nc1	-106*
Cc1ccc(-c2cc(C(=O)N/N=C/c3c(C)nn(-c4ccccc4)c3C)[nH]n2)cc1	66
N/C(=N\c1nc2ccccc2o1)NC(=O)c1ccccc1	-194*
O=C(NCCSc1ccccc1)c1cccnc1	-100*
CCOC(=O)N1CCN(C(=O)c2cc(COc3c(F)cccc3F)on2)CC1	-151*
O=c1cc(Cl)[nH]c(=O)n1Cc1ccc(F)cc1	-87*
Cc1nc(NC(=O)c2ccc(F)cc2)nc2cc3c(cc12)OCO3	-120*
Cc1c(C(=O)Nc2nonc2-c2ccc(F)cc2)oc2ccc(F)cc12	54
Cc1ccc(/C=C2\OC(=O)c3ccccc32)cc1	-83*
CCCCNC(=O)CCC(=O)Nc1ccc2nc(N3CCCCC3)cc(C)c2c1	-141*
COc1ccc(CCC(=O)Nc2ccc(-c3noc(-c4ccc(OC)c(OC)c4)n3)cc2)cc1	-158*
O=C(CSc1nc(-c2ccc(F)cc2)cs1)NCCN1C(=O)CSC1=O	-62*
CC(C)=CC(=O)Nc1nnc(-c2ccccc2)s1	-187*
Oc1ccc(N=Nc2ccc(Br)cc2)c(O)c1	-226*
CC(=O)Nc1ccc(-c2csc(Nc3cccc(C)n3)n2)cc1	-182*
COc1cc(-c2ccc(=O)[nH]n2)ccc1OC(F)F	87
O=C(NCc1ccco1)C(=O)c1c[nH]c2ccccc12	-79*
COc1ccc(-c2noc(C3CCCN(C(=O)Nc4ccccc4)C3)n2)cc1 (stereo not drawn)	-102*
O=C(c1ccc(-c2ccc([N+](=O)[O-])cc2)o1)N1CCCCC1	-106*
Cc1ccc(C(=O)CC(=O)c2ccc(C)cc2O)cc1	-95*
c1ccc(CSc2nnc(NC3=NCCCCC3)s2)cc1	-89*
SMILES	aSyn UTR act
Cc1ccccc1-c1nnc(Cc2ccccc2)o1	-137*
COc1cc(OC)cc(C(=O)Nc2ccc3nc4n(c(=O)c3c2)CCCCC4)c1	-115*
Cc1ccc(-c2nnc3c(C(F)(F)F)nc4ccccc4n23)cc1	71
Cc1ccc(NC(=O)c2onc(C)c2Cl)cc1	-151*
CCc1ccc(NC(=S)NC(=O)CC(C)C)cc1	-154*
Cc1noc(C)c1CSc1nc2[nH]ncc2c(=O)n1-c1ccccc1	51
CCn1c(SCC(=O)N=Nc2c(O)[nH]c3ccccc23)nc2ccccc21	-79*
Cc1ccc(N=C2C(=S)N(c3ccc(C)cc3)C(=N)N2/N=C/c2ccc(Cl)cc2)cc1	-156*
CC1CCc2sc(C(=O)Nc3ccc(C(N)=O)cc3)cc2C1 (stereo not drawn)	-119*
COCCn1c(C)cc(C(=O)COC(=O)c2cc3c(s2)CCC3)c1C	-78*
CCCc1ccc2oc(C(=O)N(Cc3nccn3C)C(C)C)c(C)c2c1	-73*
Cc1cc(=O)[nH]c(N=N/C(=N/Nc2ccccc2C)c2ccccc2)n1	82
COc1cc(/C=C/C(=O)c2ccc3c(c2)OCCO3)cc(Br)c1OCC(=O)N(C)C	-819*
CCn1c(-c2ccc(-c3ccccc3)cc2)c[nH]c1=S	-65*
Cn1cc(Cl)c(-c2nc3ccccc3[nH]2)n1	-149*
CC(C)c1ccc2nc(SCC(=O)NCC3CCCO3)c(C#N)cc2c1 (stereo not drawn)	-143*
CC(=O)Oc1ccc2occ(-c3ccccc3)c2c1	-137*
C/C(=N\Nc1cccc2cccnc12)c1ccccc1O	-204*
COc1ccccc1N(Cc1ccccc1)S(=O)(=O)c1cccc(C(=O)Nc2ccc(C(C)=O)cc2)c1	-88*
CCOc1cc(/C=C/c2cc(C(F)(F)F)[nH]c(=O)n2)ccc1O	-79*
COc1ccc(C(=O)Nc2scc(-c3ccc(Cl)cc3Cl)c2C(N)=O)cc1	-237*
O=C(c1cc2cc(F)ccc2[nH]1)N1CCc2ccccc21	-177*
COc1ccc(N=c2scc(-c3ccc(OC)cc3)n2CCO)cc1	-66*
Cc1[nH]c(=O)c(C(=O)/C=C/c2ccccc2F)c2c1CCCC2	-364*
COc1ccc(S(=O)(=O)N2CCN(C(=O)c3ccc([N+](=O)[O-])o3)CC2)cc1	-78*
SMILES	aSyn UTR act
Cc1ccc(OCC(=O)O/N=C(\N)c2cccnc2)cc1	-88*
CSc1ccccc1NC(=O)Nc1ccc(Cl)cc1	-190*
COc1ccc2nc(NNC(=O)c3cc(=O)c4ccccc4o3)sc2c1	-88*
Cc1c(C(=O)Nc2nc3ccccc3[nH]2)oc2ccccc12	-258*
COc1ccc2oc(=O)c(C(=O)Nc3ccccc3C)cc2c1	-199*
Cc1ccc2nc(SC(C)C(=O)N3CCCCC3)[nH]c2c1 (stereo not drawn)	-81*
COc1ccc(C(=O)Nc2ccc(N3CCN(C)CC3)cc2)cc1	-165*
O=C(Nc1ccc2oc(-c3cccnc3)nc2c1)c1ccc(Br)o1	-113*
Cc1c(C(=O)NCc2ccc3c(c2)OCO3)oc2ccc(S(=O)(=O)N3CCCCCC3)cc12	60
Clc1ccc(Sc2cnc3ccccc3n2)cc1	-75*
COc1ccc(/C=C/C(=O)NC(=S)N2CCN(c3ccccc3OC)CC2)cc1	-160*
CC(=O)c1cccc(NC(=S)Nc2cccc3ccccc23)c1	-80*
Cc1cc(C)c2nc(N(CCCN(C)C)C(=O)C3=COCCO3)sc2c1	-91*
COc1ccc(-n2ncc3c(NCc4ccc5c(c4)OCO5)ncnc32)cc1	-109*
CCOc1ccc(-c2ccc(SCC(=O)N3CCN(c4ccccc4)CC3)nn2)cc1	-69*
Cc1cc(C)nc(N/N=C/c2ccccc2Cl)n1	-88*
CC(=O)c1ccc(NC(=O)CNCc2cccs2)cc1	-134*
C/C(=N\Nc1cc(N2CCOCC2)ncn1)c1ccccc1	-79*
CSCC(=O)N1CCC(n2nccc2NC(=O)c2ccc3c(c2)OCO3)CC1	-110*
Cc1ccc(CNc2ccc3c(c2)ncn3C)cc1	-170*
Cc1ccc(-c2nnc(-c3cccc(Br)c3)o2)cc1	-159*
C/C(=N\NC(=O)COc1ccc(C(C)(C)C)cc1)c1ccc(-n2ccnc2)cc1	-133*
Fc1ccc(Nc2nc(-c3ccncc3)cs2)cc1	-114*
O=C(NCCn1cc(SCc2ccccc2F)c2ccccc21)c1c(F)cccc1F	-62*
CCCNC(=O)c1cc(-c2ccc3c(c2)OCO3)on1	-105*
SMILES	aSyn UTR act
O=C(/C=C/c1ccccc1Cl)NCc1ccco1	-120*
CCOc1ccc(-c2cc(C(=O)O)c3ccccc3n2)cc1	-83*
Cn1c(SCC(=O)Nc2ccccc2F)nnc1-c1cccs1	-78*
CCn1c(SCC(=O)c2ccccc2)nnc1-c1cnccn1	-78*
CCC(=O)NC(c1ccc(OC)c(OC)c1)c1cc(Cl)c2cccnc2c1O (stereo not drawn)	111
Cc1cc(C)c2nc(NC(=O)c3ccc([N+](=O)[O-])o3)sc2c1	-144*
Cc1ccc(/C=C2\Sc3ccccc3C2=O)s1	-104*
Cc1c2cnn(CC(=O)NC3CCCC3)c(=O)c2c(C)n1Cc1ccccc1	-100*
COC(=O)c1ccc(-c2ccc(/C=N/NC(=O)CC3(C)OCCCO3)o2)cc1	-67*
CCCCOC(=O)Nc1ccc2c(C)cc(=O)oc2c1	-145*
CCOC(=O)c1csc(-c2ccc3c(c2)CCO3)n1	-110*
O=C(NC1CCCCC1)Oc1cc2oc(=O)sc2cc1Br	54
C/C=C(\C)c1nnc(NC(=O)c2ccco2)s1	-78*
